Source: PubChem (several laboratories)
697 NFkB inh: inhibitors of the PMA/ionomycin-induced NF-kB reporter in 697 B cells. 697 B-cell NF-kB luciferase reporter, 16 h. inhibition, % at 4 µM. 330,000 compounds, 0.33% hits; in the data active = inhibition above about 35%
ANO1 activ: mouse TMEM16A channel activation, primary screen; B-score at 10 µM; HEK293 TMEM16A/YFP-H148Q/I152L, iodide quench fluorescence; hits give low values; AID 623877; 340,000 compounds, 0.3% hits;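 active = fluorescence-ratio B-score plate-corrected deviation score at least 3 library SD below zero, with starting fluorescence score within 5 deviations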;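 note: channel opened by trigger with iodide after compound preincubation; score built on the fluorescence ratio of max minus min over baseline; more negative score means more quench and so TMEM16A activation or potentiation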
Target sequence (Q8BHY3 whole entry, looked up): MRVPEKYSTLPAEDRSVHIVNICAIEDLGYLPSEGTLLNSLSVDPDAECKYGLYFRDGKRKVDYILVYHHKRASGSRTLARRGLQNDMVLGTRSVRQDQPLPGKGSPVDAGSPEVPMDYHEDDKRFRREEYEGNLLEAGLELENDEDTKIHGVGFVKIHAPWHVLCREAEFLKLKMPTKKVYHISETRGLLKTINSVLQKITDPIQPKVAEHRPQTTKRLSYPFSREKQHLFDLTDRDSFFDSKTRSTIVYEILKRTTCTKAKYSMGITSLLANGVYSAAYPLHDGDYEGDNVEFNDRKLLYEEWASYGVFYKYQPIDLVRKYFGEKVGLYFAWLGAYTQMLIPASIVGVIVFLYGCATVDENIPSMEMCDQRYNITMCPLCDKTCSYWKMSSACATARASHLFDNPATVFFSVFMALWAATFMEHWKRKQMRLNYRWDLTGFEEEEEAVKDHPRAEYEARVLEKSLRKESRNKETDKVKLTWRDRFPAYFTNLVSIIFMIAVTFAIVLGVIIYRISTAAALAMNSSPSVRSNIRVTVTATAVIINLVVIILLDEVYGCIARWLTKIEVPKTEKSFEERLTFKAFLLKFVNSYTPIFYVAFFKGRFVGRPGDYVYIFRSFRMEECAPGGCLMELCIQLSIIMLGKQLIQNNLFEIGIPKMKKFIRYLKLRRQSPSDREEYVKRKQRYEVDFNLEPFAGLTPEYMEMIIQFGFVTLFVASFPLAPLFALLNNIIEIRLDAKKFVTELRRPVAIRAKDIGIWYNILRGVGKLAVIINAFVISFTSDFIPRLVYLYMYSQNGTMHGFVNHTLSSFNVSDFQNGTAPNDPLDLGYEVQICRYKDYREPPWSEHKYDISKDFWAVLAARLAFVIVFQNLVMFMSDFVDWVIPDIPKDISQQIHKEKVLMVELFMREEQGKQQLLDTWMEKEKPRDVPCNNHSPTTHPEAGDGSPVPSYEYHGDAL
aSyn UTR inh: MLPCN primary screen, SNCA 5' untranslated region; alpha-synuclein 5'UTR reporter, inhibitor activity; AID 1813; inhibition, % (tested at 7.5 µM); 300,000 compounds, 0.82% hits; in the data active = inhibition above about 60%;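 note: H4 neuroglioblastoma cells stably carrying SNCA 5'UTR luciferase fusion; 0% = DMSO wells and 100% = positive control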
ANO1 block: blocks the mouse calcium-activated chloride channel TMEM16A; HEK293 TMEM16A/YFP iodide influx fluorescence, ionomycin; normalized B-score (activity score, 25-100; higher = stronger inhibition) at 10 µM; 310,000 compounds, 1.2% hits; AID 588511;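 active = ratio plate-corrected score three or more library SD toward inhibition, starting fluorescence score within five deviations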;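 note: score derived from kinetic fluorescence span divided by baseline fluorescence per well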
Jurkat NFkB inh: inhibitors of the PMA/ionomycin-induced NF-kB reporter in Jurkat cells; PMA/ionomycin-induced NF-kB luciferase reporter, luminescence; inhibition, % at 4 µM; 330,000 compounds, 0.53% hits; AID 435003; in the data active = inhibition above about 50%
KLF5 inhibitor: inhibitors of KLF5 expression | 290,000 compounds, 0.23% hits | DLD-1 KLF5 promoter-luciferase reporter, luminescence | inhibition, % at 5 µM;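 active = inhibition above a per-plate limit of that plate's mean compound inhibition plus 3 SD, cut at about 60% in these data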;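 note: 0% = DMSO wells and 100% = LY294002 at 200 µM; higher means less KLF5 promoter-driven luciferase light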
Jurkat NFkB conf: lowers PMA/ionomycin-induced NF-kB signal in Jurkat cells; 2,700 compounds, 27% hits; shares compounds with Jurkat NFkB inh; inhibition, % at 4 µM; AID 435020; Jurkat NF-kB luciferase, 16 h;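 active = inhibition reaching about 45% at 4 µM in either replicate, limit read from the data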;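 note: plate controls were PMA/ionomycin stimulated DMSO wells for no effect and unstimulated DMSO wells for full effect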
697 NFkB conf: inhibitors of the PMA/ionomycin-induced NF-kB reporter in 697 B cells, retest; AID 449746; 697 B-cell NF-kB luciferase, 16 h; shares compounds with 697 NFkB inh; 2,000 compounds, 35% hits; inhibition, % at 4 µM; in the data active = inhibition mostly above about 28%, no sharp cut-off; inactive = mostly below about 22%
* hit, by the source's call; i = inactive; . = no result given. A selection: hits, their analogues and other compounds. The true share with any hit is near 2.5%.

SMILES	697 NFkB inh	ANO1 activ	aSyn UTR inh	ANO1 block	Jurkat NFkB inh	KLF5 inhibitor	Jurkat NFkB conf	697 NFkB conf
COc1ccc(O)c(C(=O)CC(=O)c2ccccc2)c1	-251.2	.	4.2	i	-157.6	-31.6	-107.9	-196.1
COc1ccc(C(=O)Nc2ccccc2-c2nnn(CC(=O)N3CCOCC3)n2)cc1	6.2	i	0.0	i	11.5	-2.8	.	.
COc1ccc2nc(NC(=S)N(C)C)sc2c1	-319.3	i	-80.6	i	-169.6	-139.7	-51.8	-226.0
O=[N+]([O-])c1ccc2nc(-c3ccc(Cl)cc3)n(OCc3ccccc3)c2c1	-240.5	i	-243.1	i	-199.0	-117.3	-88.7	.
COc1ccccc1C(=O)Nc1ccc(N2CCCCC2)cc1	-198.0	i	-65.9	i	-164.9	-121.4	-55.3	.
O=c1c2ccccc2oc2cc(NCCCN3CCOCC3)ccc12	-218.6	i	-127.4	i	-184.0	-127.8	-53.2	.
Cc1ccc(N/C=C/C(=O)c2ccccc2)cc1Br	-281.7	i	-83.1	i	-158.4	-130.1	-71.8	-183.2
C#CC(=O)N(c1cccc(OC)c1)C(C(=O)NC1CCCC1)c1cccs1 (configuration not stated)	103.0*	i	92.3*	i	98.9*	4.6	94.2*	99.8*
CCOc1ccccc1Nc1cc(C)c2cccc(C)c2n1	-4.7	i	8.3	i	15.0	-24.2	.	.
O=C(Nc1nc2ccccc2[nH]1)c1ccc(OC(F)F)cc1	-324.8	i	-2.9	i	-164.9	26.2	-94.3	-397.1
O=C(Nc1nc2ccccc2s1)c1ccccc1	-261.2	i	2.0	i	-219.7	-35.9	-147.2	-310.5
Oc1c(N=Nc2ccccc2)sc2ccccc12	-267.8	i	-191.6	i	-175.7	-143.5	-128.2	-285.9
C/C(=N\Nc1cccc2cccnc12)c1ccccn1	-270.5	i	-17.3	i	-226.9	-85.6	-100.4	-193.2
COC(=O)C1C(=O)c2c([nH]c(C(=O)OC3CCCCC3)c2C)CC1C (configuration not stated)	-168.8	i	-178.3	i	-163.2	-31.0	-93.3	.
Cc1ccc(C(=O)NC2CCC(C)CC2)s1 (configuration not stated)	-156.8	i	-91.7	i	-164.1	.	-66.2	.
CC(C)c1ccc2oc(-c3ccc(N)cc3)nc2c1	-472.3	i	48.1	i	-225.4	-41.2	-144.3	-400.3
Cc1ccc(Nc2nc(N)c3ccccc3n2)cc1Cl	-320.8	i	-5.4	i	-166.9	-29.4	-120.5	-371.7
Cc1ccc(NC(=O)c2csc(-c3ccccc3)c2C)cc1	.	i	.	.	.	-115.0	.	.
CC(C)(C)c1nc(SCC(=O)Nc2nc3c(s2)CCCC3)c2ccccc2n1	i	i	40.7	i	-31.4	-5.7	.	i
CC(=O)C[C@H](O)CC(=O)[C@H]1OC(=O)[C@@H](C)CCCCc2ccccc21	-6.1	i	.	.	-2.9	.	.	.
C#CC(=O)N(c1ccc(OC)c(OC)c1)C(C(=O)NC1CCCC1)c1cccs1 (configuration not stated)	100.6*	i	36.4	i	100.0*	-1.8	85.2*	101.8*
O=C(Nc1nc2ccc(F)cc2s1)c1ccccn1	-385.0	.	102.4*	i	96.0*	59.8	-3.8	-332.4
O=C(Nc1ncccc1O)c1ccc2c(c1)OCCO2	-290.3	i	-222.2	i	-59.9	.	.	-185.4
CCOC(=O)[C@H]1[C@H]2COc3ccc(OC)cc3[C@@H]2N2C(=O)c3cc(OC)c(OC)cc3NC(=O)[C@@]12C	-6.3	i	.	i	6.7	.	.	.
Cc1cc([N+](=O)[O-])nn1Cc1ccccc1F	50.9*	i	-12.5	i	97.3*	-28.2	62.0*	76.3*
CCCOc1ccccc1/C=C1\SC(N2CCCCC2)=NC1=O	-299.7	i	-15.6	i	-57.3	-83.7	.	-286.9
CCOC(=O)Oc1c(OC)cc(C(=O)O[C@@H]2C[C@@H]3CN4CCc5c([nH]c6cc(OC)ccc56)[C@H]4C[C@@H]3[C@H](C(=O)OC)[C@H]2OC)cc1OC	36.9*	i	.	i	11.1	.	.	25.5
COc1ccc(CCNc2ncnc3c2oc2ccccc23)cc1OC	46.9*	i	-44.3	100*	62.0*	0.6	57.4*	54.0*
CC1Cc2ccccc2N1C(=O)/C=C/c1cccc(F)c1 (configuration not stated)	-126.8	i	-170.1	i	-175.8	-114.3	-101.8	.
